# NR3A LBD binder: binders of NR3A ligand-binding domain, primary screen, biophysical, differential scanning fluorimetry, uHTS | NR3A LBD differential scanning fluorimetry, Tm shift; 0% = protein alone, 100% = glycine-bound protein | Glutamate receptor ionotropic, NMDA 3A (GRIN3A) ligand-binding domain | Tm shift relative to glycine control, % at 25 µM | actives 2.5% (n = 340,000) | AID 1259313, 2017;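 active = melting temperature shift of at least 10% of the positive control shift, at one fixed dose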
# dFosB act: activators of delta FosB homodimer, primary screen, biochemical, fluorescence polarization, TAMRA-CDK5 oligo, single point | purified delta FosB; percent of positive-control signal above neutral wells | activation, % at 25 µM | actives 0.99% (n = 340,000);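 active = mean activation above about 17%, with every replicate also reaching it, limit read from the data, passing the limit was not always enough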
# ZTA counter: blocks Epstein-Barr virus ZTA, an EBNA-1 counter-screen; P03206; ZTA-DNA binding, fluorescence polarization; inhibition, % at 11 µM; actives 0.15% (n = 320,000); AID 2234; in the data active = inhibition above about 33%
# Target sequence (P03206 whole entry, looked up): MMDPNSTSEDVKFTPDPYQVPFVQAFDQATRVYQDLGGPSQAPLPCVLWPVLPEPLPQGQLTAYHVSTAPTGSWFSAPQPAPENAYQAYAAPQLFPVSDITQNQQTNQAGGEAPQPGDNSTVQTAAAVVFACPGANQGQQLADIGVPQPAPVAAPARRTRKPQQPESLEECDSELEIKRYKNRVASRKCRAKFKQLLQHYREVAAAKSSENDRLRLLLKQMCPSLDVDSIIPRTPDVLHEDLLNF
# Rpn11 block: Rpn11 (PSMD14) deubiquitinase inhibitors, primary screen, biochemical, fluorescence polarization, uHTS; 26S proteasome non-ATPase regulatory subunit 14 (Homo sapiens), O00487; human 26S proteasome, Ub4-pepOG fluorescence polarization; 20S core pre-blocked with epoxomicin; inhibition, % at 20 µM; actives 0.59% (n = 360,000); AID 588493, 2011;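 active = inhibition at 20 µM, scaled to each plate's controls, above about 33%, limit read from the data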
# EBNA-1 inh: EBNA-1 DNA-binding inhibitors, primary screen, biochemical, fluorescence polarization. inhibition, % at 14.8 µM. actives 0.34% (n = 300,000); in the data active = inhibition above about 28%
# TPT1 inhibitor: Candida albicans TPT1 enzyme inhibitors, primary screen, biochemical, fluorescence polarization; inhibition, % at 5 µM; tRNA 2'-phosphotransferase TPT1 (Candida albicans SC5314); actives 0.81% (n = 300,000); AID 1962, 2009; recombinant caTPT1, FP RNA substrate dephosphorylation;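 active = inhibition above the mean of all tested compounds plus 3 SD, set per screening campaign, cut at about 24% in these data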;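 note: plate controls were DMSO alone for no effect and ferristatin control at 100 nM for full effect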
# caTPT1 confirm: Candida albicans TPT1 inhibitors, confirmation, biochemical, fluorescence polarization, triplicate; shares compounds with TPT1 inhibitor; recombinant caTPT1, RNase T1 coupled; inhibition, % at 5 µM; actives 74% (n = 2,400); AID 2149, 2009;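 active = inhibition above the primary screen limit, the mean inhibition of all tested compounds plus 3 SD, cut at about 25% in these data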
# RNase T1 counter: RNase T1 inhibitors, counter-screen for TPT1 inhibitor project, biochemical, fluorescence polarization | shares compounds with TPT1 inhibitor | RNase T1 cleavage, 1536-well | inhibition, % at 5 µM | actives 83% (n = 2,400);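 active = inhibition above the solvent-only control well mean plus 3 SD, limit set per screening run, cut at about 23% in these data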;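 note: plate controls were DMSO wells with enzyme for no effect and wells without RNase T1 for full effect; inhibitors block cleavage so intact labeled substrate keeps polarization high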
# Target sequence (P00651 whole entry, looked up): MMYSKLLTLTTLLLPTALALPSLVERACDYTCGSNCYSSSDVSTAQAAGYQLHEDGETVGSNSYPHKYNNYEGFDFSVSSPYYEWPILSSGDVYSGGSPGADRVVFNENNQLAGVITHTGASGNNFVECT
# Active calls of the source: *; . = not tested or not shown. Hits are enriched below; roughly 4.5% of the tested compounds scored in any of these assays.
SMILES,NR3A LBD binder,dFosB act,ZTA counter,Rpn11 block,EBNA-1 inh,TPT1 inhibitor,caTPT1 confirm,RNase T1 counter
CCN1/C(=C\C=C(C(C)=O)C(C)=O)Sc2ccccc21,1,-12,-3,.,-7,196*,167*,157*
CCCCc1cc(=O)oc2cc(C)cc(OCC(=O)Nc3ccccn3)c12,0,-2,-1,-10,11,2,.,.
COC(=O)CC/C(O)=C1\C(=O)CC(C)(C)CC1=NCc1nc2ccccc2[nH]1,2,-2,-4,-2,-4,34*,13,18
O=Cc1ccc(OCc2ccccn2)cc1,0,-4,14,-1,12,51*,2,1
CSc1ccc(/C=C/C(=O)OCC(=O)NC2CC2)cc1,2,-1,-3,-6,.,.,.,.
CC(C)Cc1nc(C(N)=O)c2[nH]c(=O)n(-c3ccc(F)cc3)c2n1,2,-14,3,1,-4,-1,.,.
O=C(NCc1ccccc1)c1cc(S(=O)(=O)N2CCOCC2)ccc1F,0,8,-5,28,9,48*,40*,52*
CCN(CC)S(=O)(=O)c1cccc(-n2c(O)c(C=Nc3ccccc3C(=O)O)c3ccccc3c2=O)c1,-1,-11,17,11,9,2,.,.
Cc1cccc(NC(=O)C2CCN(S(=O)(=O)c3c(C)noc3C)CC2)c1,0,-10,9,1,-12,-1,.,.
O=C1N(Cc2cccc(Cl)c2)C[C@@H]2C[C@@H](c3c[nH]c4ccccc34)N3CCC[C@@]123,0,1,1,.,-9,26*,30*,40*
Cc1ccc(N2CN(Cc3ccco3)CNC2=S)c(C)c1,0,-2,8,-1,9,48*,8,8
CCc1ccccc1NC(=O)CSc1nc(-c2ccccc2)nn1C(=O)c1cccc([N+](=O)[O-])c1,.,.,-16,.,-7,-6,.,.
COC(=O)CN(C(=S)Nc1ccc(F)cc1)C1CC(=O)N(c2ccccc2)C1=O (stereo not given),3,1,3,1,-9,0,.,.
Cc1ccc(SCC(=O)N2N=CCC2c2ccccc2)cc1 (stereo not given),-2,-9,6,0,3,1,.,.
COc1ccc(C(=O)N/N=c2\oc3ccccc3cc2C(=O)NCc2ccccc2)cc1,-8,-9,3,-4,-8,33*,15,15
CCC(C)(C)NC(=O)CN(C(=O)CCC(=O)Nc1nccs1)c1ccccc1C,1,-7,-16,-3,-3,-1,.,.
C=CCNc1sc(C(=O)c2ccccc2)c(N)c1C#N,-1,-6,-3,9,-1,-3,.,.
CCOC(=O)C(=O)Nc1ccc(OCc2ccccc2)cc1,-28,-16,8,-8,-3,4,.,.
CCOc1cc2[nH]c(=S)n(Cc3ccc(C(=O)O)cc3)c(=O)c2cc1OCC,0,-1,.,-5,.,.,.,.
CS(=O)(=O)Nc1ccccc1C(=O)NCCSc1ccc(Cl)cc1,-8,-6,.,2,.,.,.,.
CC1=NN(c2ccccc2)C(=O)/C1=C\C=C1/N(C)c2ccccc2C1(C)C,7,-9,5,.,5,74*,74*,84*
COC(=O)C1(C)NC(c2ccc(Cl)cc2)C2C(=O)N(c3ccccc3)C(=O)C21 (stereo not given),-3,4,-3,-7,1,82*,5,5
Cc1cccc(C(=O)NCCNc2nc3cc(C)c(C)cc3cc2C)c1,-16,-11,8,0,7,2,.,.
